PubChem BioAssay AID1209 (Sanford-Burnham Center for Chemical Genomics, 2008)
In all, about 190,000 compounds went through this assay and about 810 (0.43%) were called active. This excerpt belongs to a sample that is enriched for actives. Unmarked numbers belong to inactive results. No stated cut-off is given here; in the data, active means inhibition above about 50%; inactive means the rest.

target: Mannose-6-phosphate isomerase (Homo sapiens) (UniProt P34949); assay: inhibitors of human PMI, primary screen, biochemical, fluorescence intensity, coupled assay (AID 1209); conditions: purified PMI enzyme, at 20 µM, hits give high values;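 further: plate controls were DMSO vehicle for no effect and wells lacking substrate for full effect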
Sequence (P34949 whole entry, looked up): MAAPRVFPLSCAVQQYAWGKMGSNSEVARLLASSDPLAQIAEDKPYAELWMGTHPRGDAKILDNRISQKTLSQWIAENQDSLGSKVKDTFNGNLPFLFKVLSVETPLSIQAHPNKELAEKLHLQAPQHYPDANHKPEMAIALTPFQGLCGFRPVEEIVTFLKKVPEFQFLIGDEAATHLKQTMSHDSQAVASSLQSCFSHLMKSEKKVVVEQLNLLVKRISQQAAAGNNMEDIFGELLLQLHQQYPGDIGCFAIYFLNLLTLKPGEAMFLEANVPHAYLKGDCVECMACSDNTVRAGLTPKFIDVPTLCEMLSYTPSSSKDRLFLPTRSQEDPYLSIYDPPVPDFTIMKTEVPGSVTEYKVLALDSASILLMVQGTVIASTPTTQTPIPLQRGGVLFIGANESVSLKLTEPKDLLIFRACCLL

Point of comparison: O=C(CNC(=O)c1cccc(Cl)c1)Nc1ccc(Br)cc1C(=O)c1ccccc1, inhibition 17.1%. Against it:
- CCc1ccc(N2C(=O)NC(=O)C(CCc3ccncc3)(CCc3ccncc3)C2=O)cc1 — lower, 4.9%
- c1ccc(CCn2nnnc2CN2CCC(n3nnc4ccccc43)CC2)cc1 — lower, -11.1%
- COc1cccc(N2C(=O)NC(=O)C3(Cc4cc(C)ccc4N(C)C3)C2=O)c1 (stereo not drawn) — lower, -37%
- CN1CCc2nc(N)c(C#N)c(-c3ccccc3)c2C1 — lower, 2.3%
- Cc1ccc2c(c1)=C/C(=C\c1c(O)[nH]c(=S)[nH]c1=O)C(=O)N=2 — higher, 21.3%
- Cc1cccc2c1=NC(=O)/C(=C/c1c(O)[nH]c(=O)[nH]c1=O)C=2 — lower, -7.2%
- O=C(NC1(C(F)(F)F)Oc2ccccc2O1)N1CCC2(CC1)OCCO2 — higher, 32.9%
- O=C(NC(=O)N1CCC2(CC1)OCCO2)c1ccc(Cl)cc1 — lower, 10.2%
- CC(=O)Nc1ccccc1C(=O)OCc1ccc(F)cc1 — lower, 1.8%
- CS(=O)(=O)N1CCN(C(=N)N[N+](=O)[O-])CC1 — lower, -5.1%
- C/C(=N\N1CCCCC1c1cccnc1)c1c(O)n(C2CCCCC2)c(=S)[nH]c1=O (stereo not drawn) — lower, 5.8%
- O=C1C(=O)c2cccc3cccc1c23 — higher, 17.2%
- O=C1C(=O)c2ccccc2-c2ccccc21 — higher, 25.8%
- Cc1cc(Oc2ccc(C(F)(F)F)cc2[N+](=O)[O-])c2c3c(c(=O)oc2c1)CCC3 — lower, -1.9%
- Cc1cc(N2C(=O)CC(N3CCC(n4c(=O)[nH]c5ccccc54)CC3)C2=O)no1 (stereo not drawn) — lower, 6.9%
- COc1cc(CN2CC3CC(C2)c2cccc(=O)n2C3)cc(OC)c1OC (stereo not drawn) — lower, -1.2%
- CCN(CC)CCCN=Cc1c(O)n(CCc2ccc(OC)c(OC)c2)c(=O)[nH]c1=O — lower, -10.4%
- CCN(CC)c1ccc(N=Cc2c(O)n(CCC3=CCCCC3)c(=O)[nH]c2=O)cc1 — higher, 24.6%
- CCOC(=O)C(NC(=O)C(Cc1ccc(N(CCCl)CCCl)cc1)NC(C)=O)C(C)C (stereo not drawn) — lower, -44.3%
- Cc1ccc(N2C(=O)/C(=C/N3CCN(C(=O)c4ccco4)CC3)C(=O)NC2=S)cc1C — higher, 37.6%
- O=C1NC(=S)N(c2ccc(Br)cc2)C(=O)/C1=C/N1CCN(C(=O)c2ccco2)CC1 — higher, 25.8%
- CSCCC(N=Cc1c(O)n(-c2ccc(F)cc2)c(=O)[nH]c1=O)C(=O)OC(C)(C)C (stereo not drawn) — lower, 12.2%
- Cc1ccc(NC2=NCCCS2)c(C)c1C — lower, 12.6%
- Cc1cc(/C=C2/C(=O)NC(=O)N(C)C2=O)c(C)n1-c1ccccc1 — lower, 2.6%
- Cc1ccnc(-n2c(C)cc(C=C3C(=O)N(C)C(=S)N(C)C3=O)c2C)c1 — higher, 23.1%
- C=CCN1C(=O)/C(=C/c2cc(C)n(-c3ccccn3)c2C)C(=O)NC1=S — lower, -25.6%
- Cc1cc(C=C2C(=O)N(C)C(=O)N(C)C2=O)c(C)n1-c1ccccc1 — lower, -25.1%
- COc1cc2c(cc1O)C[C@H]1NCCc3cc4c(c-2c31)OCO4 — lower, 6.6%
- CCOC(=O)c1c(C)n(Cc2ccccc2)c2ccc(OCC(O)Cn3nc(C)cc3C)cc12 (stereo not drawn) — lower, 16.3%
- CCOC(=O)c1c(C)n(Cc2ccccc2)c2ccc(OCC(O)Cn3nc(C)nc3C)cc12 (stereo not drawn) — lower, 15.7%
- CCOC(=O)C1=C(C)OC(N)=C(C#N)C12C(=O)N(C)c1ccccc12 (stereo not drawn) — lower, 5.2%
- C=CCOC(=O)C1=C(C)OC(N)=C(C#N)[C@@]12C(=O)N(CC(N)=O)c1ccccc12 — lower, -6.8%
- Nc1ccc(Cl)cc1C(=O)c1ccccc1Cl — lower, 5.4%
- CNC(=O)OCc1n(C)cc[n+]1C — higher, 20.7%
- CN(C)C(=O)OCc1n(C)cc[n+]1C — lower, -9.3%
- CCn1cc(CN2CCCC(C(=O)c3cccc(OC)c3)C2)c(C)n1 (stereo not drawn) — lower, 13%
- CNC(C(=O)c1ccccc1)C(OC)c1ccc(C)cc1 (stereo not drawn) — lower, -37.6%

Cc1ccc2c(c1)=C/C(=C\c1c(O)[nH]c(=O)[nH]c1=O)C(=O)N=2 was tested, and the inhibition was 65% (active).
O=C(NC1(C(F)(F)F)Oc2ccc(Cl)cc2O1)N1CCC2(CC1)OCCO2 (stereo not drawn) was tested, and the inhibition was 79.1% (active).
With O=C1C=Cc2ccccc2C1=O the inhibition was 79.1% (active).
In the case of CCN(CC)c1ccc(N=Cc2c(O)n(CCc3ccc(OC)c(OC)c3)c(=O)[nH]c2=O)cc1, the inhibition is reported as 50% (active).
Cc1cccc(N2C(=O)/C(=C/N3CCN(C(=O)c4ccco4)CC3)C(=O)NC2=S)c1 was tested, and the inhibition was 55.5% (active).
In the case of Cc1cc(C=C2C(=O)N(C)C(=S)N(C)C2=O)c(C)n1-c1cccnc1, the inhibition is reported as 59.6% (active).
With C=CCN1C(=O)/C(=C/c2cc(C)n(-c3cccnc3)c2C)C(=O)NC1=S the inhibition was 50.2% (active).
With CCOC(=O)c1c(C)n(Cc2ccccc2)c2ccc(OCC(O)CN3C(=O)CNC3=O)cc12 (stereo not drawn) the inhibition was 60.1% (active).
For C#CCN1C(=O)C2(C(C#N)=C(N)OC(C)=C2C(=O)OCc2ccccc2)c2ccccc21 (stereo not drawn), the inhibition was 51.6% (active).
CCN(CC)P(c1n(C)cc[n+]1C)N(CC)CC was tested, and the inhibition was 54.3% (active).
